# Screens (PubChem)
# PABP polyA inh: blocks human PABP binding to poly(A) RNA; P11940; fluorescence polarization; inhibition, % at 35 µM; hit rate 1% among 290,000;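 also: calls also rest on retests at 20 µM and on dose response follow-up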
# Target sequence (P11940 whole entry, looked up): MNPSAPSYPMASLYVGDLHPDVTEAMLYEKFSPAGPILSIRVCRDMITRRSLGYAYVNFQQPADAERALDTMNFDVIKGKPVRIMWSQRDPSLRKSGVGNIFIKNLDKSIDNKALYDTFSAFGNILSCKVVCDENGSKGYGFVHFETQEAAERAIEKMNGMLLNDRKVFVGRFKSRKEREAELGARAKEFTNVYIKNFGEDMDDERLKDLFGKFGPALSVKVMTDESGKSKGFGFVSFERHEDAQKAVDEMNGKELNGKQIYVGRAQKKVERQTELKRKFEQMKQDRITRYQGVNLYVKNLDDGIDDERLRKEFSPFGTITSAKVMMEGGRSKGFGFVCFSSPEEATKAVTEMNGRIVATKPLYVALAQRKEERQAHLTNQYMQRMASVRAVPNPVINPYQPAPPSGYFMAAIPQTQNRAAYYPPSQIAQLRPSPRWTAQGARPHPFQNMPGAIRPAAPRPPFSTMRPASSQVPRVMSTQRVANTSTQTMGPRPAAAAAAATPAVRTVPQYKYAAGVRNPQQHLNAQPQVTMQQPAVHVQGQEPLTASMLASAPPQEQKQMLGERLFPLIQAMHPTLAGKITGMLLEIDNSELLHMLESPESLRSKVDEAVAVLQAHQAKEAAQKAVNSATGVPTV
# eIF4E 4G PPI: eIF4E/eIF4G interaction inhibition in translation initiation | inhibition, % at 21.7 µM | P63073+Q04637 | TR-FRET eIF4E-eIF4GI(517-606) binding, 2 h | hit rate 0.37% among 220,000;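 active = inhibition above about 30%, limit read from the data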;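 also: 0% = full FRET control wells and 100% = background wells lacking eIF4GI fragment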
# PfM18AAP inh: PfM18AAP enzyme inhibition. recombinant PfM18AAP, H-Glu-NHMec fluorogenic cleavage. inhibition, % at 7.35 µM. hit rate 1.2% among 290,000;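 active = inhibition above the campaign mean inhibition over all tested compounds plus 3 SD, cut at about 28% in these data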;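 also: 0% = plate median of test compound wells and 100% = 2 mM ZnCl2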
# eIF4H FP inh: inhibitors of RNA binding by human eIF4H; Q15056; eIF4H fluorescence polarization binding assay; inhibition, % at 35 µM; hit rate 0.94% among 290,000;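 also: calls also rest on retests at 20 µM and on dose response follow-up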
# PERK inh: inhibitors of human PERK kinase. Q9NZJ5. CHO PERK-DD fusion, SEAP luminescence translation reporter. inhibition, % at 5.6 µM. hit rate 0.17% among 220,000. AID 1416;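 active = inhibition above the mean inhibition of all tested compounds plus 3 SD, set separately per screening campaign, cut at about 2.9% in these data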;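 also: PERK kinase domain activated by AP20187 dimerizer at 100 nM; 0% = DMSO with dimerizer and 100% = rapamycin at 8.4 µM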
# MLLE-PAM2 inh: inhibitors of microRNA-mediated deadenylation, human PABP1 MLLE binding. P11940. GST-MLLE / FITC-PAM2 fluorescence polarization. inhibition, % at 20 µM. hit rate 0.36% among 360,000; in the data active = inhibition above about 35%, passing the limit was not always enough;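 also: plate controls were DMSO wells with GST-MLLE for no effect and wells lacking GST-MLLE protein for full effect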
# Numbers without * were called inactive; ? = inconclusive; nt = no result shown; + = active, no number; [ ] = dose if it differs, or a comment. Hits are enriched below; roughly 2.4% of the tested compounds scored in any of these assays. Unless noted, no rule for the calls is given here.
SMILES,PABP polyA inh,eIF4E 4G PPI,PfM18AAP inh,eIF4H FP inh,PERK inh,MLLE-PAM2 inh
COc1cc(/C=N/n2c(=S)[nH]nc(C)c2=O)cc([N+](=O)[O-])c1O,5,-2,29*,3,1,-33
CCOC(=O)CN1C(=O)S/C(=C/c2ccco2)C1=O,-5,nt,9,-3,nt,5
Cc1ccn(C)c(=N)c1,67*,-1,-5,+,1,-89
Cc1nc(C2COc3ccccc3O2)sc1C(=O)O (centres undefined),6,5,-1,-8,2,3
CCOC(=O)c1c(C)[nH]c(C)c1C(=O)COc1ncnc2cc([N+](=O)[O-])ccc12,6,0,3,-1,0,-8
CCOC(=O)c1c(N)sc(=S)c2c1CCC2,72*,8,23,33*,2,41*
CN=c1scc(C)n1/N=C/c1cc(Br)c(O)c(OC)c1,0,7,28*,3,0,3
O=C(O)CCn1c(-c2ccccn2)nc2ccccc21,15,nt,5,91*,nt,-4
COc1ccccc1NS(=O)(=O)c1ccc(C)c(C(=O)NCCCN2CCCC2=O)c1,nt,nt,nt,nt,nt,-3
CC1=CC(=C2C(=O)c3ccccc3C2=O)C=C(C)N1C,2,-3,6,0,-1,-3
COc1ccc(CNC(=O)C(c2ccco2)N(C(=O)Cc2cccs2)c2cccnc2)cc1 (centres undefined),26,4,-8,77*,0,6
Cc1nc(-c2coc3c(CN(C)C)c(O)ccc3c2=O)cs1,0,2,-18,-6,0,-7
CCC(CC)COC(=O)C(C#N)c1nc2ccccc2nc1N1CCN(CC)CC1 (centres undefined),53*,-4,-6,81*,-1,-7
O=c1cc(-c2ccc(Cl)cc2)oc(=O)[nH]1,2,3,-15,2,1,3
O=C(Cc1ccc(Cl)cc1)c1c[nH]c(C(=O)NCCCN2CCOCC2)c1,5,-2,0,7,0,10
CCc1nnc(N/N=C/c2cccs2)n1N,1,-5,53*,1,1,0
C=CCn1c(COc2ccccc2F)nnc1SCCN1C(=O)c2ccccc2C1=O,-13,9,0,-10,0,-15
C=CCO/N=C(/C)c1ccc(Oc2cnccn2)cc1,74*,0,-1,7.9*,0,2
CN(C)c1ccc(N/C=C/C(=O)c2ccc(F)cc2)cc1,58*,-13,28,47*,0,-69
CCN(CC)CCCNc1ncnc2ccccc12,57*,-1,-7,44,1,3
O=c1cc(-c2c(O)c3ccccc3n(Cc3ccccc3)c2=O)[nH][nH]1,-2,2,1,39,0,7
Cc1c(NC(=O)C(C)Sc2n[nH]c(N)n2)c(=O)n(-c2ccccc2)n1C (centres undefined),6,-1,-5,-3,0,-9
c1ccc(CSc2nnnn2-c2ccccc2)cc1,7,3,-5,-9,1,5
COc1ccc(/C=C(/NC(=O)c2ccccc2)C(=O)N/N=C/c2ccncc2)c(OC)c1,70,5,3,+,0,-11
O=C(CN1CCN(c2ccc(F)cc2)CC1)Nc1ccccc1[N+](=O)[O-],40*,-2,0,60*,-1,17
SMILES,PABP polyA inh,eIF4E 4G PPI,PfM18AAP inh,eIF4H FP inh,PERK inh,MLLE-PAM2 inh
Cc1csc(N/N=C/c2ccc(O)c([N+](=O)[O-])c2)n1,23*,15,25,68*,1,-27
CCCS(=O)(=O)N1CCN=C1SCc1cccnc1,-3,15,1,1,1,40*
CSc1nsc(/C=C/Nc2ccc(F)cc2)c1C#N,2.7*,1,-4,77*,1,-30
CC1(C)CC(=O)C=C(NNC(=O)c2cccnc2)C1,12,3,18,34,0,14
O=C(CSc1nc2ccc(Nc3nc(N4CCCC4)nc(N4CCCC4)n3)cc2s1)NCc1ccco1,2,92*,-1,5,-2,-30
O=C(CSCC(=O)Nc1ccc2ccccc2c1)NCc1ccccc1,-2,37*,2,-2,1,11
O=[N+]([O-])c1cc(S(=O)(=O)Nc2ccccc2)ccc1N1CCN(c2ccc(O)cc2)CC1,11,5,30*,17,2,19
Cc1n[nH]c(=O)nc1NCCN(C)C,-16,-7,-46,-7,3.5*,3
CCOc1ccccc1N=Nc1c(C)[nH]n(C(N)=S)c1=O,0,nt,5,40,nt,10
O=C(c1cc(-c2ccc(F)cc2)no1)N1CCN(Cc2ccc3c(c2)OCO3)CC1,-2,nt,4,-16,nt,-5
CCc1nc2c(OCCOC)cccn2c1N(C)C(=O)c1ccco1,nt,nt,nt,nt,nt,5
Cc1cnc(NC(=O)c2ccc(-c3ccc([N+](=O)[O-])cc3)o2)s1,nt,nt,nt,nt,nt,25
COc1ccc(N2CCN(S(=O)(=O)c3cn(C)cn3)CC2)cc1,5,nt,10,-2,nt,-4
COc1cc(C(=O)OCC(=O)N2CCC(C)CC2)cc2c1OCCO2,nt,nt,nt,nt,nt,-1
CCOC(=O)c1c(C)[nH]c(C)c1S(=O)(=O)NC(CC)CN1CCOCC1 (centres undefined),64*,nt,2,94*,nt,1
CC(C)c1ccc(NS(=O)(=O)c2ccc(-n3cccn3)cc2)cc1,74*,nt,4,88*,nt,15
Cc1[nH]n(-c2ccccc2)c(=O)c1/C=N/n1c(C)nc2ccccc2c1=O,60*,8,0,1,1,6
CC(C)c1ccc(O)c(NC(=O)c2ncn[nH]2)c1,-12,0,29*,1,1,-4
O=C(NC(Cc1ccccc1)C(=O)O)/C(=C\c1ccccc1F)NC(=O)c1ccccc1 (centres undefined),0,-1,-5,-9,2,3
COc1ccc(N2C(=O)CSC2c2ccc(F)cc2)cc1 (centres undefined),4,nt,4,-5,nt,-6
COc1cc2c(cc1OC)CN(C(=O)CCN1C(=O)C3CCCCC3C1=O)CC2 (centres undefined),75*,1,-2,6.2*,1,5
COc1cccc(-n2c(=S)sc3c(=O)n(-c4ccccc4OC)c(=S)[nH]c32)c1,-1,-6,5,-3,0,41*
O=C(c1ccccc1)N(CCO)Cc1cc2cc3c(cc2[nH]c1=O)OCCO3,?,1,3,-7,0,57*
CC1(C)Cc2nc3nc(SCC(=O)Nc4ccccc4)nc(N)c3cc2CO1,-2,3,-2,2,1,16
